Data on 14 compounds can be found in the supplement of paper PMC9262897, “Low-cost anti-mycobacterial drug discovery using engineered E. coli” (Nature Communications, 2022).

SMILES strings stand for the structures. Where a name gives a salt, the structure may show the parent alone. ± gives the standard deviation of the averaged measurements.

The experiment relates to E. coli TESEC Mtb Alr. In words: growth (OD600 after 10 h); higher = more growth (less inhibition). The note with it: arabinose 1000000 nM; compound 0.1 mM; raw OD600 reference: median of DMSO wells 0.193, cell-free background 0.041. The procedure: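 TESEC Mtb Alr E. coli, or the Alr+ wild-type control, in 384-well plates with Prestwick library compounds at 0.1 mM and 1% DMSO, across arabinose induction levels of 1E3 to 1E7 nM. Growth is read as OD600 after 10 h at 37 °C in triplicate biological replicates.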
The compound `CC(C)(C)NCC(O)c1ccccc1Cl` (centres undefined) [Tulobuterol] had a growth of 0.203 ± 0.0095. Under `Clc1ccc(C(OCCN2CCCCC2)c2ccccc2)cc1` (centres undefined) [Cloperastine hydrochloride] stands 0.0487 ± 0.0015; under `CN(C)C(=O)Oc1cc(OC(=O)N(C)C)cc(C(O)CNC(C)(C)C)c1` (centres undefined) [Bambuterol hydrochloride], 0.193 ± 0.006; under `C[C@@H]1C[C@@H]([C@H](O)CC2CC(=O)NC(=O)C2)C(=O)[C@@H](C)C1` [Cycloheximide], 0.186 ± 0.011. `CC(Cc1ccc(O)cc1)NCC(O)c1cc(O)cc(O)c1` (centres undefined) [Fenoterol hydrobromide] yielded a growth of 0.19 ± 0.0033. Compound `COc1ccc(CCN)cc1OC` [Homoveratrylamine] came in with a growth of 0.219 ± 0.0076.

For the compound `C(#CCN1CCCC1)CN1CCCC1` [Tremorine dihydrochloride], the growth came out at 0.194 ± 0.0086. The compound `O=C1CC[C@@]2(O)[C@H]3Cc4ccc(O)c5c4[C@@]2(CCN3CC2CC2)[C@H]1O5` [Naltrexone hydrochloride dihydrate] registered a growth of 0.175 ± 0.0025.

Regarding `C[N+]1(C)CCCC(OC(=O)C(O)(c2ccccc2)c2ccccc2)C1` (centres undefined) [Mepenzolate bromide], the growth is 0.179 ± 0.0065. Under `C1CCc2nnnn2CC1` [Pentylenetetrazole] stands 0.187 ± 0.0053; under `CC(=O)NC1CCSC1=O` (racemic) [N-Acetyl-DL-homocysteine Thiolactone], 0.185 ± 0.005. In turn, `CNC(C)(C)Cc1ccccc1` [Mephentermine hemisulfate] gave a growth of 0.193 ± 0.0098. Under `N[C@@H]1C[C@H]1c1ccccc1` [Tranylcypromine hydrochloride] stands 0.19 ± 0.0048. In turn, `CC(NC(C)(C)C)C(=O)c1cccc(Cl)c1` (centres undefined) [Bupropion hydrochloride] yielded a growth of 0.171 ± 0.0039.
